Results on five molecules are retold here after PubChem BioAssay.

Calls of active or inactive are those of the source.

The nature of assay [1]: E. coli DRC41 culture turbidity changes, primary screen, E. coli filamentation inducer project, strain DRC41, OD650, 48 h (AID 1152).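 Further: E. coli MC1000 strain DRC41 lacking acrAB efflux pump and sulA.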 To be noted: E. coli DRC41 (acrAB sulA), higher = more signal, called active from +8 up or from −8 down.
Assay [2] is described as follows: small-molecule binders of probe aLefty1, primary screen, biochemical, small-molecule microarray, 635/667 nm fluorescence (AID 1153).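 Further: score merges spot fluorescence with signal-to-noise ratio from the scanned slide images.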 To be noted: higher = more signal.
Assay [3] can be described thus: PSAC antagonists in infected red cells, primary screen, cell-based, P. falciparum Indochina, OD700, 1 h (AID 1154). To be noted: P. falciparum Indochina infected RBC osmotic lysis, higher = more signal, called active from +8 up or from −8 down.
A short description of assay [4]: PSAC antagonists in infected red cells, primary screen, cell-based, P. falciparum Indochina, OD700, 2 h (AID 1155).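 Further: lysis reports solute entry through the parasite surface anion channel PSAC; channel blockers reduce lysis of infected cells.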 The settings on record: P. falciparum Indochina infected erythrocytes, osmotic lysis OD700; higher = more signal, called active from +8 up or from −8 down.
A short description of assay [5]: osmotic lysis modulators in infected erythrocytes, primary screen, PSAC antagonist project, cell-based, P. falciparum Indochina, OD700, 3 h (AID 1156). To be noted: higher = more signal, called active from +8 up or from −8 down.
Assay [6] can be described thus: PSAC antagonists in infected red cells, primary screen, cell-based, P. falciparum Indochina, OD700, 18 h (AID 1157). To be noted: P. falciparum Indochina infected erythrocytes, osmotic lysis OD700, 18 h; higher = more signal, called active from +8 up or from −8 down.
Assay [7] is described as follows: modulators of S6 phosphorylation in cells, primary screen, cell-based, A549, cytoblot, luminescence, serum-stimulated (AID 1158).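 Further: serum-stimulated A549 lung adenocarcinoma cells; signal is phosphorylated S6 detected by cytoblot immunostaining with HRP secondary.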 The settings on record: A549 phospho-S6 cytoblot, 5 h, higher = more signal.
The target in assay [8] is NADPH oxidase 2 (Homo sapiens) (UniProt P04839). The assay can be described thus: NOX2-dependent H2O2 signal modulators, primary screen, NOX inhibitor project, cell-based, HEK293-NOX2, PMA-stimulated, Amplex Red fluorescence (AID 1159). Further: test concentration not given here. The settings on record: 45 min, higher = more signal, called active from +8 up or from −8 down.
Assay [9] has as its target NADPH oxidase 4 (Homo sapiens) (UniProt Q9NPH5). Nature of the assay: NOX4-dependent H2O2 signal modulators, primary screen, NOX inhibitor project, cell-based, HEK293-NOX4, tetracycline-induced, Amplex Red fluorescence (AID 1160). The settings on record: 45 min, higher = more signal, called active from +8 up or from −8 down.
Assay [10] deals with NADPH oxidase 5 (Homo sapiens) (UniProt Q96PH1). Nature of the assay: NOX5-dependent H2O2 signal modulators, primary screen, NOX inhibitor project, cell-based, HEK293-NOX5, Amplex Red fluorescence (AID 1161). To be noted: HEK293-NOX5, ionomycin, 45 min, higher = more signal.
Assay [11] can be described thus: A549 cell viability effects, profiling panel, calcein-AM fluorescence, 48 h, basal (AID 1162). Further: test concentration not given here. The settings on record: higher = more signal.
The nature of assay [12]: adipocyte viability effects, profiling panel, cell-based, 3T3-L1 adipocytes, calcein-AM fluorescence, 48 h, basal (AID 1163). Further: test concentration not given here. To be noted: 3T3-L1 adipocytes viability, higher = more signal.
Assay [13] in a line: HepG2 cell viability effects, profiling panel, calcein-AM fluorescence, 48 h, basal (AID 1164). Further: test concentration not given here. The settings on record: higher = more signal.
Assay [14] can be described thus: MM1S cell viability effects, profiling panel, calcein-AM fluorescence, 48 h, basal (AID 1165).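 Further: viability of MM1S multiple myeloma cells under basal unstimulated conditions; test concentration not given here.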 The settings on record: higher = more signal.
Assay [15] is described as follows: basal RPMI8226 viability, no added stimulus, profiling panel, cell-based, calcein-AM fluorescence, 48 h, PK04 Diversity Set (AID 1166).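 Further: cells grown under basal conditions without added stimulus; test concentration not given here.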 The settings on record: RPMI8226 myeloma viability, higher = more signal.
The nature of assay [16]: basal HepG2 mitochondrial membrane potential changes, profiling panel, cell-based, JC-1 fluorescence, 24 h, 100 nL compound (AID 1167). Further: test concentration not given here. To be noted: higher = more signal.
A short description of assay [17]: basal 3T3-L1 adipocyte mitochondrial potential changes, profiling panel, cell-based, JC-1 fluorescence, 3T3-L1 adipocytes, 24 h, 100 nL compound (AID 1168). Further: test concentration not given here. To be noted: JC-1 mitochondrial fluorescence, higher = more signal, called active from +8 up or from −8 down.
Assay [18] is described as follows: basal RPMI8226 mitochondrial membrane potential changes, profiling panel, cell-based, JC-1 fluorescence, 24 h, 100 nL compound (AID 1169). Further: test concentration not given here. The settings on record: RPMI8226 myeloma, JC-1 mitochondrial potential fluorescence, higher = more signal.
The nature of assay [19]: basal MM1S mitochondrial membrane potential changes, profiling panel, cell-based, JC-1 fluorescence, 24 h, 100 nL compound (AID 1170). Further: test concentration not given here. To be noted: higher = more signal.
Assay [20] is described as follows: A549 lung cancer cell viability effects, profiling panel, resazurin fluorescence, 24 h, PK04 Diversity Set (AID 1171). Further: test concentration not given here. To be noted: higher = more signal, called active from +8 up or from −8 down.

Chain of NADPH oxidase 4 (Homo sapiens) (Q9NPH5 whole entry, looked up): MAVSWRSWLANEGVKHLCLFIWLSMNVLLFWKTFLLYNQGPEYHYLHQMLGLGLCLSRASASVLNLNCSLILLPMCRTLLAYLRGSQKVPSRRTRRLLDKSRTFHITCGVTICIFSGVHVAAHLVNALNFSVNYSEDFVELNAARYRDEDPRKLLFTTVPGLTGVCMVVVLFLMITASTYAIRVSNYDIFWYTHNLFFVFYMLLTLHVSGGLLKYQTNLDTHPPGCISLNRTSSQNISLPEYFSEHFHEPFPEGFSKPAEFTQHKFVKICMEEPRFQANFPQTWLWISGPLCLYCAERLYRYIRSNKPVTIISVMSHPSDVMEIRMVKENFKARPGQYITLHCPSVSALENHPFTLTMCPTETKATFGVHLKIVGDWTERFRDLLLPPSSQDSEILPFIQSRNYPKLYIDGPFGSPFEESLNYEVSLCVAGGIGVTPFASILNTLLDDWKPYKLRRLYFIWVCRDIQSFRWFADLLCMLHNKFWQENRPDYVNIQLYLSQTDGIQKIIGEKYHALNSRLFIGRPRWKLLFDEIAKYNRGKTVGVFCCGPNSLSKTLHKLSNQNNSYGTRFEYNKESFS
Chain of NADPH oxidase 2 (Homo sapiens) (P04839 whole entry, looked up): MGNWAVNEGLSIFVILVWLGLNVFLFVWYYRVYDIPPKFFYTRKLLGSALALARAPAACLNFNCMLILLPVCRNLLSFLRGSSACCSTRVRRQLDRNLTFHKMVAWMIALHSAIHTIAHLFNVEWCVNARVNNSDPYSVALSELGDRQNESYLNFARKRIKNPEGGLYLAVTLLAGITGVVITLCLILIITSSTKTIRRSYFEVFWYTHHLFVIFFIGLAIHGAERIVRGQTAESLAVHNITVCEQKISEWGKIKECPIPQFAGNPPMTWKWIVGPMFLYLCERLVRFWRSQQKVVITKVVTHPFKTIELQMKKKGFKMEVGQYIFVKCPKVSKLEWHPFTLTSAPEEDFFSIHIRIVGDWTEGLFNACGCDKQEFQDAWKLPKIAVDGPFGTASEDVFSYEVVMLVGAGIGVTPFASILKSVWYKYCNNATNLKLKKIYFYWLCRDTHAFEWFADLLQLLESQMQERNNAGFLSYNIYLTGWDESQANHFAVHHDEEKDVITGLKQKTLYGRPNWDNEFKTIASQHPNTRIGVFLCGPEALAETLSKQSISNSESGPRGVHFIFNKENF
Chain of NADPH oxidase 5 (Homo sapiens) (Q96PH1 whole entry, looked up): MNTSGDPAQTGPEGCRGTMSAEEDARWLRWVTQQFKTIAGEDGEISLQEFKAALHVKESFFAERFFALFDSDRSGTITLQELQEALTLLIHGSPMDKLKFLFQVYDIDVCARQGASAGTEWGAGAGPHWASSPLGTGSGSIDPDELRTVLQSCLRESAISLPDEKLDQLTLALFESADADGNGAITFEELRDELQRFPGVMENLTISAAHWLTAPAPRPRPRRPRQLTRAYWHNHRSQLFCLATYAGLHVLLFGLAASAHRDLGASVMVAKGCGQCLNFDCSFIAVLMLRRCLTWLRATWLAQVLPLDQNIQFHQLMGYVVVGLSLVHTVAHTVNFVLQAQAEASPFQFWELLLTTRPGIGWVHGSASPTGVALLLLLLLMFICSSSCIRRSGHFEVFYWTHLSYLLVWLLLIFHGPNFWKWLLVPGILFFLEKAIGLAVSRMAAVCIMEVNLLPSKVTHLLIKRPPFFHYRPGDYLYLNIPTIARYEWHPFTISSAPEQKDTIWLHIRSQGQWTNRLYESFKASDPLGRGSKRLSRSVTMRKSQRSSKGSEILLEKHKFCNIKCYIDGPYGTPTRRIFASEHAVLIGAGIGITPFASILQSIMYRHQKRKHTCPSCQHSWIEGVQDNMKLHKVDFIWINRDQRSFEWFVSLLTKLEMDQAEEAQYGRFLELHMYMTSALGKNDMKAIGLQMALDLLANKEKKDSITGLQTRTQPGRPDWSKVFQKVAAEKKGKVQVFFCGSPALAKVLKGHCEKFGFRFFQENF

As for `COCCOC(=O)N1C(=O)[C@@]2(c3cc(C#CCCO)ccc31)[C@H](C(=O)N1CCc3cc(OC)c(OC)cc3C1)[C@H]1C(=O)O[C@H](c3ccccc3)[C@H](c3ccccc3)N1[C@@H]2c1ccc(OCCO)cc1`, the z-score in [1] is 1.42 (inactive); in [3], 4.67 (inactive); in assay [4] it was 1.02 (inactive); in assay [5], 0.138 (inactive); in [6], -0.0492 (inactive); in [7], 1.26. The z-score in assay [8] is 1.35 (inactive); in [9], 1.07 (inactive); in assay [10], 1.44; in assay [11], 1.31; in [12], 1.05; in [13], 1.15. Further, the z-score in [14] is 0.214; in assay [15], 1.23; in assay [16] it was -0.495; in [17], 1.21 (inactive); in [18], -0.532; in assay [19], -0.901. Moreover, the z-score in [20] is 0.86 (inactive). For the same molecule, the composite z-score in assay [2] came out at 0.113.
With `C[C@]12C(=O)N(CCCCCO)[C@@H]3C(=O)N(c4ccc(Cl)cc4)CC=CC31O[C@@H]1/C=C\CCCOC(=O)C12` (stereo not given in full), the z-score was -1.14 (inactive) in assay [1]; -0.198 (inactive) in assay [3]; -0.307 (inactive) in [4]; -1.04 (inactive) in assay [5]; -0.183 (inactive) in [6]; -0.58 in assay [7]. Besides, the z-score was 0.754 (inactive) in assay [8]; 0.055 (inactive) in assay [9]; 1.45 in assay [10]; -0.237 in assay [11]; 0.282 in assay [12]; 0.209 in assay [13]. Moreover, the z-score was 0.355 in assay [14]; -0.376 in [15]; -0.259 in assay [16]; -0.175 (inactive) in assay [17]; 0.109 in assay [18]; -0.0571 in assay [19]. Besides, the z-score in assay [20] was -0.663 (inactive). In assay [2], this molecule displayed a composite z-score of -0.0054.
As to `C[N+](C)(C)CCCC[C@@H]1NC(=O)[C@H]2C[C@@H](C(=O)NCCCCCCN)[C@@H](c3cccc(OCCO)c3)N2C1=O`, the z-score was -0.0261 (inactive) in assay [1]; 1.19 (inactive) in assay [3]; 0.156 (inactive) in [4]; 3.3 (inactive) in assay [5]; 0.0792 (inactive) in [6]; -0.161 in assay [7]. In addition, the z-score is 1.12 (inactive) in [8]; 0.64 (inactive) in assay [9]; 1.58 in assay [10]; -0.535 in assay [11]; 0.875 in [12]; -0.997 in assay [13]. The z-score in assay [14] is 0.179; in [15] it was 1.07; in assay [16], -1.01; in [17], -0.547 (inactive); in [18], -0.0252; in assay [19], -0.154. In assay [20], the z-score was -0.871 (inactive). Moreover, the composite z-score in [2] was 1.29.
For `COCCOC(=O)N1C(=O)[C@@]2(c3cc(C#Cc4ccc(OC)cc4)ccc31)[C@H](C(=O)N1CCc3cc(OC)c(OC)cc3C1)[C@H]1C(=O)O[C@H](c3ccccc3)[C@H](c3ccccc3)N1[C@@H]2c1ccc(OCCO)cc1`, the z-score in assay [1] is 0.59 (inactive); in assay [3], 6.15 (inactive); in assay [4], 2.99 (inactive); in assay [5], 1.69 (inactive); in [6] it was 1.42 (inactive); in [7] it was 0.228. Moreover, the z-score in assay [8] was -0.306 (inactive); in assay [9], -1.58 (inactive); in [10] it was -0.623; in [11], -0.403; in assay [12], 1.41; in [13] it was -1.13. The z-score in assay [14] was -0.0142; in assay [15] it was -1.38; in [16], -0.999; in [17], 2.31 (inactive); in assay [18] it was -0.223; in assay [19], -0.919. Moreover, the z-score in assay [20] is -0.0945 (inactive). The composite z-score in assay [2] came to 0.0391.
`CC(C)NC(=O)[C@@]1(Cc2ccccc2I)c2ccccc2C(=O)N(Cc2ccccc2C(F)(F)F)[C@H]1c1ccc(CO)cc1`: the z-score is 0.267 (inactive) in [1]; 5.93 (inactive) in assay [3]; 1.82 (inactive) in assay [4]; 0.602 (inactive) in assay [5]; 1.19 (inactive) in [6]; -0.171 in assay [7]. Also, the z-score is 1.12 (inactive) in assay [8]; -0.213 (inactive) in assay [9]; 2.3 in assay [10]; 0.325 in assay [11]; 1.77 in [12]; 0.289 in [13]. Further, the z-score was -1.43 in assay [14]; -1.66 in [15]; 0.347 in assay [16]; 0.536 (inactive) in assay [17]; -0.476 in assay [18]; 0.749 in assay [19]. The z-score in assay [20] is 0.444 (inactive). In assay [2], this molecule had a composite z-score of 0.243.
